The record followed here is PubChem BioAssay AID652126 (The Scripps Research Institute Molecular Screening Center, 2013).

About 3,700 (1%) of roughly 370,000 compounds were called active.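 How the source made its calls: active means activation above the mean over all tested compounds plus 3 SD (cut at about 0.9% in these data); inactive means the rest.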 The sample as a whole holds a higher share of actives than the screen did.

In this test the test system is Nuclear hormone receptor DAF-12 (Strongyloides stercoralis). Nature of the test: ssDAF-12 driven luciferase reporter activation – cell-based, luminescence, HEK293, GRIP1 co-expression, lit1-tk-luc, primary screen (AID 652126).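 Further: 0% = DMSO-only wells and 100% = 3 µM delta7-dafachronic acid wells.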 The settings on record: HEK293 ssDAF-12/GRIP1 lit1-tk-luc reporter, at 6.8 µM, active compounds read high, % of 3 µM dafachronic acid response.
Take `CN(Cc1ccccc1)C(=O)COC(=O)/C=C/c1ccc2c(c1)OCO2`: the activation is -0.82% (inactive). For the compound `CCCCn1nc(C(=O)Nc2cccc(C(=O)NC3CC3)c2)c2ccccc2c1=O`, the activation is -1.7% (inactive).

As for `c1ccc(Nc2nc(-c3ccncc3)cs2)nc1`, the activation was 1.1% (active). As to `COc1cc2ccccc2cc1C(=O)Nc1ccccc1C`, the activation is 1.32% (active). The result for `Nn1c(SCC(=O)Nc2cccc3ccccc23)nnc1-c1cc(-c2ccc(F)cc2)n[nH]1` reads -1.45% (inactive); that for `CCC(c1ccc(NC(=O)OC(C)(C)C)cc1)c1cc(OC)cc(OC)c1` (stereo not drawn), -1.95% (inactive); that for `Cc1ccc(NC(=O)Cc2cccc(F)c2)c(S(=O)(=O)N2CCOCC2)c1`, -0.55% (inactive). The result for `O=C(Nc1ccc2c(c1)OCCO2)C1c2ccccc2OCC(=O)N1Cc1ccccn1` (stereo not drawn) reads -0.32% (inactive); that for `COc1ccc(C(=O)NCc2ccccc2C)cc1S(=O)(=O)NC1CCCC1`, 0.92% (active); that for `Cc1ccc(NC(=O)c2ccc(Cl)nc2)cc1S(=O)(=O)N1CCOCC1`, -1.53% (inactive). In the case of `OCCC1CN(Cc2ccc(Oc3ncccn3)cc2)CCN1CCc1ccccc1` (stereo not drawn) it was -0.5% (inactive). `CN1C[C@]2(C=C3CCCCC3n3c(=O)n(-c4ccccc4)c(=O)n32)N=C1NC(=O)c1ccccc1` (stereo partly drawn): the activation is 0.04% (inactive). For `COc1ccc(-n2c(SCC(=O)Nc3ccccc3-c3ccccc3)nnc2-c2cccnc2)cc1`, the activation is -1.34% (inactive). In the case of `O=S1(=O)c2c(cccc2N2CC[C@H](O)C2)O[C@@H]2CCN1C2` it was -0.61% (inactive). Regarding `CCC(NC(=O)C1C2C=CC3(CN(Cc4ccccc4)C(=O)C13)O2)c1ccccc1` (stereo not drawn), the activation is -1.54% (inactive).

Regarding `CC(C)C(=O)Nc1c(C(=O)c2ccc(F)cc2)oc2ccccc12`, the activation was -0.79% (inactive). In the case of `O=C(CN1CCSCC1)N/N=C/c1ccc(Cl)cc1` it was 1.53% (active).

`O=C(Nc1cc(F)cc(F)c1)OC1CCC12CCC(c1ccccc1)CC2` (stereo not drawn): the activation is -1.11% (inactive). The result for `Cc1ccc(C(=O)C2CCN(CC(=O)NCCC(C)C)CC2)cc1` reads -1.67% (inactive). For the compound `CN(Cc1nc2ccccc2s1)C(=O)c1ccc(F)cc1`, the activation was 1.11% (active). The result for `COc1ccc(-n2c(SCC(=O)OC(C)C)nnc2-c2ccccn2)cc1` reads -1.58% (inactive); that for `COC(=O)[C@]1(C#N)CC(=O)N(CC2CCCCC2)[C@@H]1c1ccccc1`, 0.53% (inactive). In the case of `COC(=O)CC1CCc2cc(C)cc(C(CC(C)C)NC(=O)[C@H](CC(C)C)NC(=O)OCc3ccccc3)c2O1` (stereo partly drawn), the activation was -1.68% (inactive).
